Data published in PubChem BioAssay (NCI).
“And” between values parts separate entries of the source, which are not always exact repeats. Equal values may be shown once. This is part of a sample that, as a whole, favours compounds with a hit. Of some 83,000 tested, about 20% had one in any assay.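 Cell lines were cultured in 96-well plates, exposed to a single compound concentration, and assessed for percent growth 48 hours later.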 The source made the active and inactive calls. Rule for the calls: active = growth percent below 10; inactive = the rest.

System: MDA-MB-468 breast
Assay: NCI-60 one-dose screen, 48 h (100 = growth as untreated, 0 = no growth, -100 = all killed)
Conditions: 10 µM unless noted

| Structure (SMILES) | growth |
| --- | --- |
| CN(C)c1ccc(/C=C/C(=O)c2ccc(-n3cc(CN4CCN(c5cc6c(cc5F)c(=O)c(C(=O)O)cn6C5CC5)CC4)nn3)cc2)cc1 | 32.9% (inactive) |
| CN1C(=O)CCC(N2C(=O)c3cccc(NCCOCCOCCNC(=O)c4cc5c(o4)C(=O)c4ccccc4C5=O)c3C2=O)C1=O (stereo not given) | -28.3% (active) |
| O=C(Nc1ccc(Cl)cc1)c1cc2ccccc2cc1O | 21.4% (inactive) and -6.92% (active) |
| O=C1CC(C(F)(F)F)=NN1C(=O)c1nn(-c2ccc(Cl)cc2)cc1O | 116% (inactive) |
| C=C(Cl)COC(=O)C(C)(C)O | 118% (inactive) |
| COC(=O)C1=C(C)NC(C)=C(C(=O)OC)C(N2C(=O)CCC2=O)C1 (stereo not given) | 63.4% (inactive) |
| O=C(N/N=C/c1ccc(F)cc1)c1[nH]c2ccc(I)cc2c1-c1ccccc1 | 17.8% (inactive) |
| COC(=O)C(Cc1cn(C(C)=O)c2ccccc12)P(=O)(OC)OC (stereo not given) | 101% (inactive) |
| Cc1ccc(C(=O)N2C/C(=C/c3ccccc3)C(=O)/C(=C/c3ccccc3)C2)cc1 | 18.1% (inactive) |
| CCOC(=O)C(=CNc1cnc(Nc2ccc(N3CCOCC3)cc2)nc1Oc1ccc(OC)cc1)C(=O)OCC | 61.5% (inactive) |
| COc1ccc(N2C(=O)/C(=C/C(Cl)=C/c3ccc([N+](=O)[O-])cc3)SC2=S)cc1 | -11.8% (active) |
| CCOC(=O)C(Cc1ccccc1)n1c(O)c(C=Nc2ccc(C(=O)OCCN(CC)CC)cc2)sc1=O (stereo not given) | 82.6% (inactive) |
| COc1ccc(C2CC(c3ccc(Nc4ccnc5cc(Cl)ccc45)cc3)=NN2C(C)=O)cc1 (stereo not given) | 65.3% (inactive) |
| C=C(C)[C@@H]1CC[C@]2(C(=O)Nc3ccccn3)CC[C@]3(C)[C@H](CC[C@@H]4[C@@]5(C)CCCNC(C)(C)[C@@H]5CC[C@]43C)[C@@H]12 | -13.8% (active) |
| CCOC(=O)c1sc(NC(=O)COc2ccc(/C=C3\Cc4ccc(Cl)cc4C3=O)cc2)nc1C | 115% (inactive) |
| COc1ccc(C(=O)c2c(N)c(C#N)cn2-c2ccccc2OC)cc1 | 31% (inactive) |
| O=C1/C(=C/c2ccc(Br)cc2)COc2ccc(O)cc21 | 89% (inactive) |
| CN(C)CCC(=O)c1c[nH]c2ccccc12 | 106% (inactive) |
| C=C(C)[C@@H]1CC[C@]2(COC3CCCCO3)CC[C@]3(C)[C@H](CC[C@@H]4[C@@]5(C)C=C(C=O)C(=O)C(C)(C)[C@@H]5CC[C@]43C)[C@@H]12 (stereo not given in full) | -53.1% (active) |
| CC(C)(C)c1nc(-c2cccc(NS(=O)(=O)c3c(F)cccc3F)c2F)c(-c2ccnc(N)n2)s1 | 140% (inactive) |

| Structure (SMILES) | growth |
| --- | --- |
| Clc1ccc(C2=NN=C3C(Cc4ccccc4)=Nc4ccccc4N3C2)cc1 | 84.7% (inactive) |
| Cc1ccc(-c2cnc3sc4ccc(Cl)cc4n23)cc1 | 103% (inactive) |
| CCn1cc(C(=O)O)c(=O)c2cc(F)c(N3CCN(S(=O)(=O)c4cccc5ccccc45)CC3)cc21 | 4.79% (active) |
| COc1ccc(-c2nc3sccn3c2-c2ccnc(S(C)(=O)=O)n2)cc1 | -25.9% (active) |
| Cn1cc(-c2nc3c(F)cc4[nH]ncc4c3c3c2CCCC3)c(C(F)(F)F)n1 | 33% (inactive) |
| CSC(=N\N=C\c1ccc(N(C)C)cc1)/N=C/N(C)C | 83.5% (inactive) |
| Cc1ccccc1-n1nnc(C(=O)Nc2nc3ccc(F)cc3s2)c1C | 32.8% (inactive) |
| Cc1nc(O)cc(=O)[nH]1 | 113% (inactive) |
| CCC(=O)OC1=CN2C(=NC(c3ccc(N)cc3)=CC2c2cc(OC)c(OC)c(OC)c2)S1 (stereo not given) | 25.5% (inactive) |
| CNCCNc1nc2ccccc2c2c(=O)c3cccc(OC)c3sc12 | 20.9% (inactive) |
| Nc1ccccc1SC1CC(=O)N(c2ccc(Cl)c(Cl)c2)C1=O (stereo not given) | 80.4% (inactive) |
| Cc1ccc(/C=N\NC(=O)c2[nH]c3ccc(F)cc3c2-c2ccccc2)cc1 | -14.5% (active) |
| Cc1nccc2c3ccc(OCc4cn(Cc5ccc(Br)cc5)nn4)cc3n(CCCc3ccccc3)c12 | 93.4% (inactive) |
| O=C(O)c1cn(C2CC2)c2cc(N3CCN(Cc4nc5c(cnn5-c5ccc([N+](=O)[O-])cc5)c(=O)[nH]4)CC3)c(F)cc2c1=O | 103% (inactive) |
| CCNC(=O)N1CCc2cc(OC)c(OCCc3ccc(OC)c(N)c3)cc2C1c1ccc(C)cc1C (stereo not given) | -0.144% (active) |
| NC(=O)c1ccc2c(c1)OCO2 | 88.9% (inactive) |
| Cn1c(=O)c2c(nc(NC3=NS(=O)(=O)c4ccccc43)n2Cc2ccccc2)n(C)c1=O | 103% (inactive) |
| OC(c1cc(C(F)(F)F)nc2c(C(F)(F)F)cccc12)C1CCCCN1 (stereo not given) | -5.03% (active) |
| O=C(NCCN1CCOCC1)OCc1ccc2c(Cl)cc(Cl)c(O)c2n1 | 81.6% (inactive) |
| C=C(C)[C@@H]1CC[C@]2(C)[C@H](CC=C3[C@@H]4C[C@](C)(C(=O)N5CCN(C)CC5)CC[C@]4(C)CC[C@]32C)[C@@]1(C)CCC#N | 38.3% (inactive) |
